Shown are actives, neighbours in structure and some others; about 2.8% of the full set was active somewhere.
CBFb RUNX1 block: blocks binding between human CBF-beta and RUNX1; Q01196+Q13951; AlphaScreen CBFb-His/RUNX1-biotin binding, biochemical; Potency, µM (top dose mostly 59.8 µM), for inactives: top-dose activity, negative = inhibition, most hits filed as inhibitors; 230,000 tested, under 10 active; note: % of control where 0% means no effect
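Room-temperature protein-protein interaction test with 30 nM each of His-tagged CBF-beta and biotinylated RUNX1, 15 min with compound, then 90 min with nickel plus streptavidin beads. Signal read in AlphaScreen mode.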
D3 antag: antagonists of human D3 dopamine receptor. P35462. D3R cells, DiscoveRx beta-arrestin luminescence, antagonist mode; stronger effect = lower value. max response, negative = inhibition, %. 2.5% of 360,000 active; in the data active = max response below about -50%; inconclusive = no clear call, values can overlap the other calls; note: % is set by controls: 0 for no effect and ±100 for the full control effect
Target sequence (P35462 whole entry, looked up): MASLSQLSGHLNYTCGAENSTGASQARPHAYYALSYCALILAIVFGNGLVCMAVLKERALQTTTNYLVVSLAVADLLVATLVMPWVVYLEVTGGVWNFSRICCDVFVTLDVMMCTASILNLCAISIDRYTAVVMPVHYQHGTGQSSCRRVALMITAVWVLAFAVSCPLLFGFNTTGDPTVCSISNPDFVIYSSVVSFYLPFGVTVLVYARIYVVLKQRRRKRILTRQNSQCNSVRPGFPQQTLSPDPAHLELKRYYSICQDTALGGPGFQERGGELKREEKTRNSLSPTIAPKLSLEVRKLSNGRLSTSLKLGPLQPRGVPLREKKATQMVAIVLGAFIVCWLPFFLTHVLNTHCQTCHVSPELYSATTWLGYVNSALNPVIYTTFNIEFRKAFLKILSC
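Cells expressing the human receptor were seeded at 1500 cells/well, incubated overnight at 37 degrees C in 5% CO2, then exposed to library compounds with dopamine controls for 90 minutes at 37 degrees C before luminescent detection.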
MBNL1-CUG inh: MBNL1-poly(CUG) RNA binding inhibition; Potency, µM (doses to about 57.5 µM), inactives show at the highest dose activity change, negative = inhibition, hits mostly inhibitors; Q9NR56; TR-FRET MBNL1-His/biotin-(CUG)12 binding, 665/545 ratio; 0.036% of 280,000 active; active = well fitted inhibition curve with a large enough effect in the signal ratio, with a control signal flat, not every such curve was filed as active; inconclusive = small, poorly fitted or top-dose-only effect, or effect the other way, or a change in a side signal; inactive = no such curve, though single readings can be large or run the other way; the % refers to the signal ratio; note: potency is the fitted concentration of half-maximal effect; % is set by controls: 0 for no effect and ±100 for the full control effect
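TR-FRET between His-tagged MBNL1 and biotin-(CUG)12 RNA, detected with Tb anti-His antibody (0.055 ng/ul) and streptavidin-XL665 (5 nM), 60 min at room temperature. Compounds titrated 92 nM to 58 uM; 665/545 nm ratio normalized to buffer and complex controls.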
a7 integrin act: activates integrin-mediated alleviation for muscular dystrophy; alpha7betagal myoblasts, beta-gal FDG fluorescence, 48 h; Potency, µM (doses to about 38.3 µM), for the others: top-dose activation, hits mostly activators; 0.064% of 350,000 active;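 note: potency is the fitted concentration of half-maximal effect; 100% = response of the positive control SU9516; nearly all actives have a fitted effect of over 60% in size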
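Alpha7betagal+/- myoblasts (passage 13) were plated 16-24 hr, then exposed to compounds (1:260 dilution of DMSO stock) for 48 hours at 37C. After MPER lysis, β-galactosidase reporter activity was read as FDG fluorescence (ex 480/em 540) after 30 minutes.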
PTHR1 agonist: agonists of human PTHR1 parathyroid hormone receptor; Q03431; HEK293 GP2 PTHR1 cells, GloSensor cAMP luminescence, 1 h; Potency, µM (titrated, usually from 115 µM), for inactives: at the top dose activation, most hits filed as activators; 0.075% of 410,000 active; note: potency is the fitted concentration of half-maximal effect; nearly all actives have a fitted effect of over 55% in size
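HEK-293-derived GP2 cells expressing PTHR1 and a GloSensor cAMP reporter, 3,000/well, plated overnight, given luciferin plus IBMX (each 0.5 mM as added) for 1 h at 37 °C, then compound for 1 h at 37 °C. Luminescence was read after 15 min at room temperature.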
DRD3 agonist: activates the human D3 dopamine receptor | P35462 | D3R DiscoveRx beta-arrestin cells, luminescence, 90 min | max activation, % | 0.58% of 410,000 active | AID 652048; in the data active = max activation above about 30%; note: 0% is about no effect
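Agonist-mode cell screen: cells plated at 1500/well and incubated overnight at 37 °C, then exposed to library compounds for 90 min at 37 °C. Detection reagent was added for 30–60 min at room temperature, and luminescence was read.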
* marks the source's active call; other numbers are inactive results; i = inactive; ? = inconclusive; . = not tested or not shown; [ ] = another dose, or the depositor's remark. Unless noted, calls come from the whole dose curve; as a rule, active = well fitted curve in the direction sought with a large enough effect; inconclusive = small, poorly fitted or top-dose-only effect, or another doubt; inactive = no such curve, though single readings can be large; an effect the other way counts as inactive or inconclusive.

SMILES	CBFb RUNX1 block	D3 antag	MBNL1-CUG inh	a7 integrin act	PTHR1 agonist	DRD3 agonist
O=c1[nH]c2ccccc2cc1-c1noc(-c2cccnc2)n1	5%	8	19%	15%	i	48*
COc1ccc(C2C(Oc3ccccc3C)C(=O)N2Cc2ccc(F)cc2)cc1OC (stereo not drawn)	9%	-69*	-2%	-15%	-5%[57.5 µM]	-11
Cc1cccc2c1N(CCCOc1ccccc1)C(=O)C2=O	-2%	-50*	?	-6%	i	-10
CCOc1ccc(S(=O)(=O)N2CCCC(C(=O)NCC3CCCO3)C2)cc1 (stereo not drawn)	.	-7	-3%	-9%	-1%	-6
COc1ccccc1CN=C1NC(=O)C(CC(=O)Nc2ccc(C(C)=O)cc2)S1 (stereo not drawn)	-8%	-3	-9%	-3%	-25%	53*
CC(C)CNC(=O)C(=O)NCCC1CCCCN1S(=O)(=O)c1cccs1 (stereo not drawn)	.	5	.	3%	-2%	-2
CCN1CCC[C@@H]1CNC(=O)c1cc(S(N)(=O)=O)ccc1OC	-7%[21.7 µM]	.	.	.	.	.
c1ccc(Sc2ncccn2)nc1	2%	0	-2%	-27%	-2%	9
CCC(C)NCCOCCOc1ccc(Cl)c2ccccc12 (stereo not drawn)	6%	-56*	?	-60%	-16%	-14
Cc1cc(N2CCN(C(C(=O)NC3CCCC3)c3ccco3)CC2)c2ccccc2n1 (stereo not drawn)	.	25	.	.	i	10
CCN(CC)c1nc(-c2ccc(C(=O)NN)cc2)nc(-c2ccc(C(=O)NN)cc2)n1	.	-11	-1%	4%	-19%	0
COc1ccc(-c2cc3ccccc3n2CC(O)Cn2nc(C)cc2C)cc1 (stereo not drawn)	-5%	?	-3%	6%	-8%[57.5 µM]	-14
CCOCc1nc2nc(Cl)c(Cl)nc2[nH]1	.	4	.	24%	-12%	-1
CC1(C(=O)Nc2ccc3c(c2)OCCO3)CSCC(=O)N1C1CCN(Cc2ccccc2)CC1 (stereo not drawn)	.	-61*	.	.	i	-17
Cc1ccc(C)c(N2CCN(C(=O)c3cc(C)nc4c3c(C)nn4-c3ccccc3)CC2)c1	.	.	.	.	i	-12
COc1ccc(C[C@H]2CN3C(=NC[C@H]3Cc3ccccc3)N2CCNC(=O)c2ccc(C)c(Br)c2)cc1	-7%	-3	-8%	-45%	-10%	-34
CCCCN(CCCC)CCNC(=O)c1cn(C)c2ccc(S(=O)(=O)N(C)C3CCCCC3)cc2c1=O	.	-4	-4%	10µM*	i	-10
O=c1[nH][nH]c2c1C(c1ccc(Cl)c(Cl)c1)OC(CCc1ccccc1)C2 (stereo not drawn)	.	17	.	.	i	3
O=C(OCCN1CCCCC1)c1ccc(Cl)cc1	-1%	-78*	1%	-8%	i	-20
CCCCCCCCCCCCCCC1CO1 (stereo not drawn)	6%[21.7 µM]	.	.	.	.	.
Cc1oc(=O)c(NC(=O)c2cccc(Cl)c2)cc1C(=O)c1ccccc1	1%	-63*	-1%	-20%	i	-7
O=C(NCCCN1CCN(c2ccc(F)cc2)CC1)C1CCCN(c2ncnc3c2nc2n3CCCCC2)C1 (stereo not drawn)	.	-55*	-6%	0%	-20%	-11
O=c1[nH]c(-c2ccccc2)nn1-c1ccc(Br)cc1Br	.	5	-6%	12%	-7%	8
COc1cc(C(=O)OCCCN2CCOCC2)ccc1O	6%	-16	7%	-36%	-22%	-12
O=c1cc(-c2ccccc2)n2c(SCc3ccc([N+](=O)[O-])cc3)nnc2[nH]1	.	.	.	.	3%	6
SMILES	CBFb RUNX1 block	D3 antag	MBNL1-CUG inh	a7 integrin act	PTHR1 agonist	DRD3 agonist
CSc1ccc(CN2CCC(C)(Oc3ccc(F)cc3)C2)cc1 (stereo not drawn)	.	-112*	.	.	i	-11
COc1ccccc1OCCCSc1nc(-c2ccc(C(C)(C)C)cc2)nc2cc(=O)[nH]n12	.	.	.	.	i	31*
Nc1ncc(-c2ccc(F)cc2)nc1N1CCN(CCO)CC1	.	-21	.	.	-3%	-14
O=C(Nc1ccc(Cl)cn1)c1cccc(S(=O)(=O)N2CCCC2)c1	.	8	-7%	-15%	-33%	8
Cc1ccc(OCC(=O)Nc2ccc3[nH]c(=O)sc3c2)cc1	.	.	.	.	-95%	6
CCOC(=O)c1c(NC(=O)Cn2nnc3ccccc32)sc2c1CCC(C)C2 (stereo not drawn)	6%	-8	-2%	-41%	-4%	33*
O=c1cc(N2CCCCC2)c(-c2ccccc2)nn1Cc1ccc(Cl)cc1	1%	-15	0%	19%	-5%[57.5 µM]	-2
N#Cc1c(NC(=O)c2ccccc2)sc2c1CCC2	2%	-28	61%	-8%	-9%[57.5 µM]	-4
COc1cc(C(=O)OCCCc2cc3ccccc3c(=O)o2)cc(OC)c1OC	.	4	.	-15%	-16%	18
c1ccc(CN2CCN(c3nc(NCc4ccco4)c4ccccc4n3)CC2)cc1	-3%	-82*	?	-42%	-31%	-13
CC(C)c1nnc(NC(=O)CCC(=O)N2CCN(Cc3ccccc3)CC2)s1	0%	8	7%	12%	i	-1
COc1ccc(C(CNC(=O)c2cccc(S(=O)(=O)Nc3ccccc3OC)c2)N2CCCCC2)cc1 (stereo not drawn)	.	-81*	.	-6%	-1%	-28
O=C(NCCN1CCC(n2c(=O)[nH]c3ccccc32)CC1)c1ccc(F)cc1Cl	.	-77*	.	.	-45%	-16
Cc1ccc2c(c1)-c1c(cnn1CC(=O)O)CO2	2%	27	1%	-15%	33%[57.5 µM]	-4
COc1cccc(CN2CCN(Cc3cccc4c3OCO4)CC2CCO)c1 (stereo not drawn)	1%	?	?	-23%	-10%	-10
COc1ccccc1NC(=O)CS(=O)(=O)c1cn(CC(=O)N2CCCC2)c2ccccc12	.	-1	-10%	11%	-24%	0
CN(CCC#N)C(=S)Nc1ccc(S(=O)(=O)N2CCOCC2)cc1	-5%	2	-2%	-19%	-19%	0
Cc1ccc(C)c(N2CCN(Cc3nnc(-c4ccc5c(c4)OCO5)o3)CC2)c1	.	.	.	.	-78%	-6
COc1cccc(NC(=O)NNC(=O)CCc2ccc(O)c(O)c2)c1	.	-19	1%	23%	i	67*
Cc1ccccc1S(=O)(=O)Cc1ccc(C(=O)NCCN2CCN(Cc3ccccc3)CC2)o1	-2%	-51*	-11%	-15%	i	-5
COc1cc(OCc2ccccc2)c2c(CCC(=O)O)cc(=O)oc2c1	.	-8	.	?	i	1

Screens (PubChem)
